Laboratory results reported in PubChem BioAssay (NCATS).
Results filed as inconclusive are left out. The source made the active and inactive calls. Calls come from the whole dose curve; as a rule, active = well fitted curve in the direction sought with a large enough effect; inconclusive = small, poorly fitted or top-dose-only effect, or another doubt; inactive = no such curve, though single readings can be large; an effect the other way counts as inactive or inconclusive.

Experiments:
HACAT = assay: qHTS assay to identify novel small-molecules to repurpose for Merkel cell carcinoma treatment (AID 1296009); conditions: MCC and control cell lines, CellTiter-Glo viability, 72 h; at 44.8 µM (top of the series) unless noted; note: nearly all actives have a fitted effect of over 60% in size
Outline: (§1)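 Luminescence from CellTiter-Glo, read 10 min after addition at room temperature, reported viability following a 72 hr, 37 degree celsius treatment with NPC or MIPE compounds in titration; values normalized to plate controls.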

HEK293T [1] = assay: as above; conditions: MCC and control cell lines, CellTiter-Glo viability, 72 h; at 44.8 µM (top of the series)
Outline: as §1

MCC-13 = assay: as above; conditions: MCC and control cell lines, CellTiter-Glo viability, 72 h; series mostly up to 46 µM
Outline: as §1

MCC-26 = assay: as above; conditions: MCC and control cell lines, CellTiter-Glo viability, 72 h; series mostly up to 46 µM
Outline: as §1

MKL-1 = assay: as above; conditions: MCC and control cell lines, CellTiter-Glo viability, 72 h; series mostly up to 46 µM
Outline: as §1

MKL-2 = assay: as above; conditions: MCC and control cell lines, CellTiter-Glo viability, 72 h; series mostly up to 46 µM
Outline: as §1

NIH3T3 = assay: as above; conditions: MCC and control cell lines, CellTiter-Glo viability, 72 h; at 44.8 µM (top of the series) unless noted
Outline: as §1

UISO = assay: as above; conditions: MCC and control cell lines, CellTiter-Glo viability, 72 h; series mostly up to 46 µM
Outline: as §1

WaGa = assay: as above; conditions: MCC and control cell lines, CellTiter-Glo viability, 72 h; series mostly up to 46 µM
Outline: as §1

C33A = assay: Primary qHTS to identify gynecologic anti-cancer compounds using libraries of approved drugs and bioactive compounds (AID 1345084); conditions: Gynecologic cancer cell panel viability, ATPlite luminescence, 48 h; series mostly up to 57.5 µM; note: nearly all actives have a fitted effect of over 55% in size
Outline: (§2)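 48 h compound exposure at 37 C, 5% CO2; five-point qHTS. ATPlite luminescence readout of cell ATP.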

CASKI = assay: as above; conditions: Gynecologic cancer cell panel viability, ATPlite luminescence, 48 h; series mostly up to 57.5 µM
Outline: as §2

Es-2 = assay: as above; conditions: Gynecologic cancer cell panel viability, ATPlite luminescence, 48 h; series mostly up to 57.5 µM
Outline: as §2

HeLa = assay: as above; conditions: Gynecologic cancer cell panel viability, ATPlite luminescence, 48 h; series mostly up to 57.5 µM
Outline: as §2

Hek293T [2] = assay: as above; conditions: Gynecologic cancer cell panel viability, ATPlite luminescence, 48 h, control line for the selectivity index; series mostly up to 57.5 µM
Outline: as §2

JEG-3 = assay: as above; conditions: Gynecologic cancer cell panel viability, ATPlite luminescence, 48 h; series mostly up to 57.5 µM
Outline: as §2

OV90 = assay: as above; conditions: Gynecologic cancer cell panel viability, ATPlite luminescence, 48 h; series mostly up to 57.5 µM
Outline: as §2

PA-1 = assay: as above; conditions: Gynecologic cancer cell panel viability, ATPlite luminescence, 48 h; series mostly up to 57.5 µM
Outline: as §2

SKOV3 = assay: as above; conditions: Gynecologic cancer cell panel viability, ATPlite luminescence, 48 h; series mostly up to 57.5 µM
Outline: as §2

Tov-21-G = assay: as above; conditions: Gynecologic cancer cell panel viability, ATPlite luminescence, 48 h; series mostly up to 57.5 µM
Outline: as §2

CAOV3 = assay: as above; conditions: Gynecologic cancer cell panel viability, ATPlite luminescence, 48 h; series mostly up to 57.5 µM
Outline: as §2

Measured: Potency

O=C1NCC2(CCN(CCc3ccccc3)CC2)O1
not listed: CAOV3
inactive: all other assays above

CCC(CC)[C@H](NC(C)=O)[C@@H]1[C@H](O)[C@@H](C(=O)O)C[C@@H]1N=C(N)N
inactive: HACAT | MCC-13 | MCC-26 | MKL-1 | MKL-2 | NIH3T3 | UISO | WaGa

COc1ccccc1N1CCN(CCCNc2cc(=O)n(C)c(=O)n2C)CC1
inactive: all assays above

Nc1ncnc2c1ncn2[C@@H]1O[C@@H](CO)[C@H](O)[C@H]1O
inactive: HACAT | HEK293T [1] | MCC-13 | MCC-26 | MKL-1 | MKL-2 | UISO | WaGa

CCN(CC)CCNC(=O)c1ccc(N)cc1
inactive: HACAT inactive; activator | HEK293T [1] | MCC-13 | MCC-26 | MKL-1 | MKL-2 | NIH3T3 | UISO | WaGa | C33A | CAOV3 | CASKI | Es-2 | HeLa | Hek293T [2] | JEG-3 | OV90 | PA-1 | SKOV3 | Tov-21-G

CC(=O)O[C@]1(C(C)=O)CC[C@@H]2[C@@H]3C[C@H](C)C4=CC(=O)CC[C@]4(C)[C@H]3CC[C@@]21C
inactive: HACAT | HEK293T [1] | MCC-13 | MCC-26 | UISO

O=C(O)c1ccc(-c2cc3cccnc3c(-c3ccc4nonc4c3)n2)cc1
inactive: HACAT | MCC-13 | MCC-26

CC1(C)Cc2c(sc(NC(=S)NC(=O)c3ccccc3)c2C(=O)O)CO1
inactive: HACAT | HEK293T [1] | MCC-13 | MCC-26 | MKL-1 | NIH3T3 | UISO | WaGa

O=c1ccn([C@@H]2O[C@H](CO)[C@H](O)[C@H]2O)c(=O)[nH]1
inactive: HACAT | HEK293T [1] | MCC-13 | MCC-26 | MKL-1 | MKL-2 | UISO | WaGa

CCN1CCC[C@H]1CNC(=O)c1cc(S(N)(=O)=O)ccc1OC
not listed: MCC-26 | NIH3T3
inactive: all other assays above

OC[C@@H](O)[C@H](O)[C@H](O)[C@@H](O)CO
not listed: MCC-26 | CAOV3
inactive: all other assays above

Cc1cccc(C)c1OCC(C)N (stereo not given)
not listed: SKOV3 | CAOV3
inactive: all other assays above

COc1cc2ncnc(-n3nc(-c4ccccn4)nc3N)c2cc1OC
not listed: MCC-26 | NIH3T3 | UISO | SKOV3 | CAOV3
inactive: all other assays above

C=C1C(=O)OC(CCCCCCCC)C1C(=O)O (stereo not given)
inactive: HACAT | HEK293T [1] | MCC-13 | MKL-1 | MKL-2 | UISO | WaGa

CN(C)CCC(c1ccccc1)c1ccccn1 (stereo not given)
not listed: CAOV3
inactive: all other assays above

CCOC(=O)C1=C(N)Oc2ccc(Br)cc2C1C(C#N)C(=O)OCC (stereo not given)
not listed: CAOV3
inactive: all other assays above

C[N+]1(C)[C@@H]2CC(OC(=O)[C@H](CO)c3ccccc3)C[C@H]1[C@H]1O[C@@H]12 (stereo not given in full)
inactive: HACAT | HEK293T [1] | MCC-13 | MCC-26 | MKL-1 | MKL-2 | UISO | WaGa

CCOC(=O)O[C@]1(C(=O)OCCl)CC[C@@H]2[C@H]3CCC4=CC(=O)C=C[C@]4(C)[C@@H]3[C@@H](O)C[C@@]21C
inactive: HACAT | HEK293T [1] | MCC-13 | MCC-26 | MKL-1 | MKL-2 | NIH3T3 | UISO | WaGa

O=C(O)CCC1CCC(c2cc(F)ccc2F)(S(=O)(=O)c2ccc(Cl)cc2)CC1 (stereo not given)
inactive: HACAT | MCC-13 | MCC-26 | MKL-1 | UISO
